Screening data (PubChem BioAssay)
GSTO1 counter = blocks human GSTO1 in RBBP9 counter-screen. P78417. recombinant GSTO1, activity-based probe fluorescence polarization. inhibition, % at 5.96 µM. 1.1% of 300,000 active;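 active = inhibition above the campaign mean inhibition plus 3 SD, cut at about 35% in these data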;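 also: 0% = GSTO1-1 with DMSO and 100% = wells lacking GSTO1-1 enzyme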
LYPLA1 inh = blocks human lysophospholipase 1, a PME1 counter-screen; recombinant LYPLA1, FP-Rh probe fluorescence polarization; AID 2174; O75608; 0.16% of 320,000 active; inhibition, % at 5.9 µM;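 active = inhibition above the mean of all tested compounds plus 3 SD, set per campaign, cut at about 14% in these data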;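 also: inhibitors block serine hydrolase probe labeling of LYPLA1 so polarization falls; 0% = enzyme with DMSO and 100% = wells lacking LYPLA1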
LYPLA2 inh = counter-screen for PME1 inhibitors: inhibitors of human LYPLA2. O95372. recombinant LYPLA2, FP-Rh probe fluorescence polarization. inhibition, % at 5.9 µM. 0.38% of 320,000 active. AID 2177;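 active = inhibition above the screen-wide mean plus 3 SD, limit set per campaign, cut at about 26% in these data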;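 also: 0% = LYPLA2 with DMSO and 100% = wells lacking LYPLA2 enzyme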
PAD4 inh = blocks human protein arginine deiminase 4. Q9UM07. recombinant PAD4, RCA probe fluorescence polarization. inhibition, % at 6.36 µM. 0.41% of 330,000 active. AID 485272;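 active = percent inhibition above a cutoff equal to the mean of all tested compounds plus 3 SD, cut at about 15% in these data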;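 also: 0% = PAD4 with RCA probe and DMSO and 100% = probe without PAD4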
Fam108B counter = Fam108B inhibition, counter-screen for RBBP9 inhibitors; recombinant Fam108B, FP-Rh probe fluorescence polarization; inhibition, % at 9.51 µM; 0.33% of 300,000 active;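 active = inhibition above the screen mean inhibition plus 3 SD, computed separately per campaign, cut at about 18% in these data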;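 also: inhibitors lower polarization as less probe binds the enzyme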
PME-1 inh = PME-1 (human) inhibition | recombinant PME-1, FP-Rh probe fluorescence polarization | 0.53% of 320,000 active | inhibition, % at 5.9 µM | Q9Y570;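 active = inhibition above the campaign mean of all compounds plus 3 SD, cut at about 26% in these data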;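 also: competitive labeling of PME-1 active site by serine hydrolase directed probe; 0% = PME-1 with DMSO and 100% = wells lacking PME-1 enzyme; inhibitors block probe labeling so polarization falls and inhibition rises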
Target sequence (Q9Y570 whole entry, looked up): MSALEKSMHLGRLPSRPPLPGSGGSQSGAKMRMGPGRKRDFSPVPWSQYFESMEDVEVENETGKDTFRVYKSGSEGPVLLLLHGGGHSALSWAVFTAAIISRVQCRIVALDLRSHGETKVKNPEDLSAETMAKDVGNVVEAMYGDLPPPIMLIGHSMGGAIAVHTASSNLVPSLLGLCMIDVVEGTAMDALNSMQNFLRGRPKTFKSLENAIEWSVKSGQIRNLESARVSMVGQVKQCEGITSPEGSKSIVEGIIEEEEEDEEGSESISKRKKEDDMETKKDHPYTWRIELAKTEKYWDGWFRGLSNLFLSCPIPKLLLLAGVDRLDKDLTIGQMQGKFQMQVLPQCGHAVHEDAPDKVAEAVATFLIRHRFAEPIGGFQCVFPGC
Fam108b inh conf = Fam108b (mouse) hydrolase inhibition, confirmation assay; AID 1978; recombinant Fam108b, FP-Rh probe fluorescence polarization; inhibition, % at 9.51 µM; shares compounds with Fam108B counter; 44% of 930 active;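 active = inhibition above a limit from the primary screen, the mean over all compounds plus 3 SD, cut at about 19% in these data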;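 also: 0% = median of active Fam108b wells and 100% = catalytically dead S170A mutant; inhibitors free the probe so polarization falls as inhibition rises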
Fam108b inh = inhibits mouse Fam108b in gel-based ABPP; shares compounds with Fam108B counter; recombinant Fam108b, fluorophosphonate probe; inhibition, % at 20 µM; 44% of 260 active; AID 588649; in the data active = inhibition above about 40%
GSTO1 confirm = GSTO1 (human) inhibition, confirmation; shares compounds with GSTO1 counter; recombinant GSTO1, probe fluorescence polarization; inhibition, % at 5.96 µM; 54% of 2,400 active; AID 2176;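 active = inhibition above the primary screen's cutoff, its mean inhibition plus 3 SD, cut at about 35% in these data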;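 also: loss of polarization as inhibitors block binding of rhodamine sulfonate ester activity probe; 0% = GSTO1 with DMSO and 100% = wells lacking GSTO1 enzyme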
LYPLA1 confirm = counter-screen for PME1 inhibitors: confirmation of human LYPLA1 inhibitors. shares compounds with LYPLA1 inh. recombinant LYPLA1, FP-Rh probe fluorescence polarization. inhibition, % at 5.9 µM. AID 2233. 69% of 480 active;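 active = mean inhibition across replicates above the hit cutoff set in the primary screen, cut at about 15% in these data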;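 also: loss of FP-Rh probe labeling of LYPLA1 seen as lower polarization; 0% = LYPLA1 with DMSO and 100% = wells lacking LYPLA1 enzyme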
LYPLA2 conf = counter-screen for PME1 inhibitors: confirmation of human LYPLA2 inhibitors | shares compounds with LYPLA2 inh | recombinant LYPLA2, FP-Rh probe fluorescence polarization | inhibition, % at 5.9 µM | 72% of 1,100 active;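 active = mean inhibition across replicates above the hit cutoff set in the primary screen, cut at about 26% in these data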;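 also: blocked labeling of the enzyme by serine hydrolase FP-Rh probe lowers polarization; 0% = enzyme with DMSO and 100% = wells lacking LYPLA2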
PAD4 FP conf = confirmation of human PAD4 inhibitors; inhibition, % at 6.36 µM; shares compounds with PAD4 inh; recombinant PAD4, RCA probe fluorescence polarization; 28% of 1,200 active;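 active = mean inhibition across replicates above the hit cutoff set by the earlier primary screen, cut at about 15% in these data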;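 also: inhibitors block active-site labeling by the probe so polarization falls; 0% = PAD4 with probe and DMSO and 100% = probe without PAD4 enzyme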
* = called active by the depositor; . = not tested or not shown; + = active, no number. Hits are enriched below; roughly 1.8% of the tested compounds scored in any of these assays.

SMILES | GSTO1 counter | LYPLA1 inh | LYPLA2 inh | PAD4 inh | Fam108B counter | PME-1 inh | Fam108b inh conf | Fam108b inh | GSTO1 confirm | LYPLA1 confirm | LYPLA2 conf | PAD4 FP conf
COc1ccc(-n2nnnc2SCC(=O)N(C)C2CCS(=O)(=O)C2)cc1 (centres undefined) | . | . | . | -5 | . | . | . | . | . | . | . | .
CCN(CC)c1ccc2c(-c3ccc(S(=O)(=O)O)cc3S(=O)(=O)[O-])c3ccc(=[N+](CC)CC)cc-3oc2c1 | 198* | -5 | -16 | . | 90* | + | 166* | . | + | . | . | .
CNc1c(C(=O)O)ccc2c1C(=O)c1ccccc1C2=O | 2 | 1 | -3 | 0 | -2 | -2 | . | . | . | . | . | .
COc1cccc(NC(=O)CCC2CCN(Cc3nccs3)CC2)c1 | 6 | -1 | -1 | 1 | 1 | 1 | . | . | . | . | . | .
O=C(O)c1ccc(S(=O)(=O)/N=C2\C=C(Nc3ccccc3F)C(=O)c3ccccc32)cc1 | 91* | 7 | 26* | 67* | 49* | 26 | 66* | 85* | 93* | . | 75* | 65*
CC(=O)N1c2ccc(S(=O)(=O)NCC3CCC(C(=O)NCc4ccc(C)o4)CC3)cc2CC1C (centres undefined) | 2 | 2 | 0 | 1 | -6 | 5 | . | . | . | . | . | .
COc1ccc(NC(=S)Nc2ccc3nsnc3c2)cc1 | 86* | 61* | 86* | 68* | 29* | 36* | 40* | 55* | 80* | 0 | 20 | -4
O=C(C1CCCN(Cc2ccccc2F)C1)N1CCc2ccccc2C1 (centres undefined) | 0 | -5 | 2 | -1 | -2 | 1 | . | . | . | . | . | .
O=C(CSc1c(F)c(F)cc(F)c1F)Nc1ccc(C2SCCS2)cc1 | 2 | 105* | 132* | 0 | 137* | 145* | 150* | 0 | . | 0 | 0 | .
CC1CCCCC12NC(=O)N(CC(=O)Nc1ccc(OC(F)F)cc1)C2=O (centres undefined) | . | . | . | -2 | . | . | . | . | . | . | . | .
Nc1ccc(N)c(C(=O)O)c1 | 57* | 7 | 13 | 0 | 57* | 4 | 45* | 0 | 24 | . | . | .
COc1ccc2ccc3c(c2c1)N=CC1(O3)N(C)c2ccccc2C1(C)C (centres undefined) | 90* | 0 | 8 | 59* | 3 | 9 | . | . | 5 | . | . | 6
CCNc1ccccc1CP(=O)(c1ccccc1)c1ccccc1O (centres undefined) | 87* | 51* | 64* | 11 | 25* | 70* | 10 | . | 4 | 2 | 5 | .
O=C(O)CSc1cc(NS(=O)(=O)c2ccc(Cl)cc2)c2ccccc2c1O | 88* | 4 | 28* | 31* | 28* | 28* | 19* | . | . | . | 13 | -6
Cc1[nH]n(-c2ccccc2)c(=O)c1N=Nc1nccs1 | 15 | 2 | 8 | -1 | 3 | 2 | . | . | . | . | . | .
Cc1ccc(Cl)cc1NC1=C/C(=N\S(=O)(=O)c2cccs2)c2ccccc2C1=O | 74* | 0 | 4 | 52* | 24* | 24 | 20* | . | 94* | . | . | 54*
COCCn1c(N)c(N(Cc2ccccc2)C(=O)Cc2c(Cl)cccc2Cl)c(=O)[nH]c1=O | 8 | -7 | -2 | 2 | 3 | 2 | . | . | . | . | . | .
COCCn1c(N)c(C(=O)NCC2CCCO2)c2nc3ccccc3nc21 (centres undefined) | 102* | 70* | 71* | 76* | 61* | 38* | -7 | . | 5 | 2 | 2 | -18
CNC(=O)CN1C(=O)CSc2nc(C)cc(C)c21 | 2 | 2 | -3 | 2 | 1 | 6 | . | . | . | . | . | .
CN1CC=C2C(C#N)=C(N)C(C#N)(C#N)C(CCc3ccccc3)C2C1 (centres undefined) | 2 | -1 | -2 | 2 | 2 | 3 | . | . | . | . | . | .
